Test results taken from PubChem BioAssay AID1434 (Sanford-Burnham Center for Chemical Genomics, 2008).
The campaign covered roughly 220,000 compounds. About 1,600 (0.73%) were called active.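 The calls were made as follows: active = mean inhibition across duplicate retests at 20 µM reaching about 50% (limit read from the data); inactive = the rest, inconclusive results apart.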 The entries come from a sample that favours actives as a whole.

Molecular target: Runt-related transcription factor 1 (Homo sapiens) + Core-binding factor subunit beta (Homo sapiens) (UniProt Q01196+Q13951)
Experiment: disruptors of Runt domain/CBFb-SMMHC interaction – biochemical, FRET, Cerulean-Runt, Venus-CBFb-SMMHC, uHTS, primary screen (AID 1434);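 also: 0% = DMSO wells and 100% = wells with excess untagged CBFb-SMMHC; inhibitors lower the FRET ratio by blocking Runt binding to CBFb-SMMHC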
Details: Cerulean-Runt/Venus-CBFb-SMMHC FRET ratio 530/480, 1 h, at 20 µM, stronger effect = higher value

Sequence of Runt-related transcription factor 1 (Homo sapiens) + Core-binding factor subunit beta (Homo sapiens) (Q01196 whole entry, looked up, the tested form may be a part): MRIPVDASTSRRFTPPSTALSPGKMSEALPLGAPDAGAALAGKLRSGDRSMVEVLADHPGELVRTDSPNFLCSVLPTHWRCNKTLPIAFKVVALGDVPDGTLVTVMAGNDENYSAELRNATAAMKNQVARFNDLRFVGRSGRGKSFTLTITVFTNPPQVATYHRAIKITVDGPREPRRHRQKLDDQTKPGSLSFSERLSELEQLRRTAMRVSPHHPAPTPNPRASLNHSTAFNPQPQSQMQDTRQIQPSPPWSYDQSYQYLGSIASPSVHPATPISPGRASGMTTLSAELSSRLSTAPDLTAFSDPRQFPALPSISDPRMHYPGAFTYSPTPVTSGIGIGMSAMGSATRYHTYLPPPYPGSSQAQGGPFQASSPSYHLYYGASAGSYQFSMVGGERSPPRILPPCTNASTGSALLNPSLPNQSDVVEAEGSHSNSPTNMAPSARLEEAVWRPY
Sequence of Runt-related transcription factor 1 (Homo sapiens) + Core-binding factor subunit beta (Homo sapiens) (Q13951 whole entry, looked up, the tested form may be a part): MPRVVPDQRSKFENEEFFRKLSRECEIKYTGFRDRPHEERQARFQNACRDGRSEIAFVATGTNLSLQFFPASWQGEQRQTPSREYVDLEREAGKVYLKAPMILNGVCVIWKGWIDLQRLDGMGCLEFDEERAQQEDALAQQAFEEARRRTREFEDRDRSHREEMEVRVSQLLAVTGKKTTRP

With `CC/C(=N\NC(=O)c1ccccc1O)c1c(O)n(Cc2ccccc2)c(=O)[nH]c1=O` the inhibition was -0.6% (inactive).
In the case of `CCOC(=O)c1c(N)n(Cc2ccccc2)c2nc3ccccc3nc12`, the inhibition is reported as 97.2% (active) and the inhibition (retest duplicate average) is reported as 128%.
For `COc1cc(OC)cc(C2(C#N)CCN(C)CC2)c1`, the inhibition was -1.4% (inactive).
With `CCOc1cccc(=NC2CCCCC2)c2c(C)[nH]c(C)c12` the inhibition was -11% (inactive).
In the case of `O=C(OCCN1CCOCC1)C1(c2ccccc2)CCCC1`, the inhibition is reported as -5.6% (inactive).
In the case of `C/C=C/CC1(CC)C(=O)NC(=S)NC1=O`, the inhibition is reported as -3.2% (inactive).
For `CCOC(=O)C1(CCc2ccccc2)CCN(Cc2ccco2)CC1`, the inhibition was -5.4% (inactive).
In the case of `CCOC(=O)c1c(N)n(CCN2CCOCC2)c2nc3ccccc3nc12`, the inhibition is reported as 69.9% (active) and the inhibition (retest duplicate average) is reported as 73.1%.
`COc1cc(Cn2c(N)c(C(=O)NCc3ccco3)c3nc4ccccc4nc32)cc(OC)c1OC` was tested, and the inhibition was 34.2% (inactive).
In the case of `CC1(C)C(c2ccccc2)=NC(c2cccnc2)=[N+]1[O-]`, the inhibition is reported as -6.5% (inactive).
